Data reported in PubChem BioAssay AID651958 (The Scripps Research Institute Molecular Screening Center, 2012).
Among all 370,000 compounds or so, about 2,000 (0.54%) were called active. The sample holds actives, similar compounds and a random draw of the others, so the mix is not that of the screen. Unmarked numbers belong to inactive results. Rule as the data show it: active = inhibition above about 30%; inactive = the rest.

system: Crimean-Congo hemorrhagic fever virus L polyprotein viral ovarian tumor (vOTU) protease domain; assay: CCHFV vOTU protease inhibitors, primary screen, biochemical, Pep-AMC substrate, fluorescence (AID 651958); conditions: at 11.5 µM, stronger effect = higher value; also: 0% = vehicle wells with enzyme and 100% = no enzyme wells

Compound | inhibition
CSc1ncc(C(=O)Nc2ccc(C)cc2C)c(C)n1 | -3.39%
COC(=O)Cc1ccc(OC2(C)CCN(Cc3ccc4c(c3)OCCO4)C2)cc1 (stereo not drawn) | 0.88%
Cc1cc2nc(SCCN3CCOCC3)[nH]c2cc1C | 3.87%
COc1cc2c(cc1OC)C(c1cccc([N+](=O)[O-])c1)=NCC2 | 10.7%
Cn1c(CN2CCOCC2)nc2cc(NC(=O)c3ccc(Cl)cc3)ccc21 | -1.05%
CCOC(=O)N/N=C1\CC(C)S(=O)(=O)c2ccc(Cl)cc21 (stereo not drawn) | -1.67%
COc1ccccc1NC1=NC(c2ccc(Cl)cc2)N=C(N)N1 (stereo not drawn) | 2.38%
O=[N+]([O-])c1cc(S(=O)(=O)Nc2cccc(Cl)c2)ccc1N=Nc1c(O)[nH]c2ccccc12 | -13%
Clc1ccc(C(Cn2ccnc2)OCc2ccsc2Cl)c(Cl)c1 (stereo not drawn) | 9.88%
CCN(N=Nc1nonc1OC)c1nonc1OC | -2.47%
Cc1cccc(C)c1NC(=O)CNC(=O)c1c(C)nn(-c2ccccc2)c1C | 33% (active)
Cc1cn(C)c(=O)n(C)c1=O | -10.2%
Oc1c(Cl)cc(Cl)c(Cl)c1Cc1c(O)c(Cl)cc(Cl)c1Cl | 39% (active)
CCCSc1nc(NCc2ccco2)c2c3c(sc2n1)COC(C)(CC)C3 (stereo not drawn) | 30.9% (active)
COCCn1c(SCc2nc3cc(OC)c(OC)cc3c(=O)[nH]2)nnc1-c1ccncc1 | -3.09%
CCOC(=O)c1ccc(NC(=O)C2CC(=O)Nc3nc4ccccc4n32)cc1 (stereo not drawn) | 19.2%
O=C(Cc1ccc(NC(=O)C2CCCN(C(=O)CCc3ccccc3)C2)cc1)Nc1ccc(C(=O)N2CCOCC2)cc1 (stereo not drawn) | 23.1%
CC(C)(C)OC(=O)NCCCCCNC(=O)c1[nH]cnc1C(=O)Nc1nccs1 | 0.59%
CCN(CC(=O)Nc1ccccc1C(F)(F)F)C(=O)CSCc1c(C)noc1C | -9.14%
CCCCOCCCNC(=O)C[C@@H]1C[C@@]2(C(=O)OCC)CCCC=C2N(CCC2=CCCCC2)C1=O | 15.7%
OCC(CO)(CO)NCc1ccc(-c2ccccc2)cc1 | -4.11%
CN1CCCc2cc(C#N)c(=O)[nH]c21 | -314%

Compound | inhibition
COc1cc(NC(=O)COC(=O)c2ccc([N+](=O)[O-])s2)cc(OC)c1OC | 113% (active)
Cc1ccc(NS(=O)(=O)c2ccc(N/N=C/c3ccccc3OCC(=O)O)c([N+](=O)[O-])c2)c(C)c1 | 49.3% (active)
Cc1ccnc(NS(=O)(=O)c2ccc(NC(=O)c3ccc(S(=O)(=O)N(C)C)cc3)cc2)n1 | -12.8%
CCc1ccc(OC(C)C(=O)Nc2ccc(S(=O)(=O)Nc3cc(C)on3)cc2)cc1 (stereo not drawn) | 7.95%
O=C(c1ccccc1)c1cccn1CC(=O)N1CCN(c2ccc(F)cc2)CC1 | -2.38%
C=CCn1c(N)cc(=O)nc1SCC(=O)Nc1cccc2ccccc12 | -1.46%
CCCCn1ccnc1C(=O)c1cccc(S(=O)(=O)N2c3ccccc3CC2C)c1 (stereo not drawn) | 26.1%
CCCS(=O)(=O)NC(=O)C1(C)CCCN(C(=O)c2cccs2)C1 (stereo not drawn) | 4.76%
O=S(=O)(Nc1ccc(O)c2ccccc12)c1ccc(OC(F)(F)F)cc1 | 72.5% (active)
CC1(Cc2cccc(C#N)c2)C(=O)Nc2ccc(-c3cccc(C(F)(F)F)c3)cc21 (stereo not drawn) | 21.6%
O=C(NC1CC1)C1=C[C@H](c2coc3ccccc3c2=O)C[C@H](OCCCCO)O1 | -2.05%
COc1ccc(C(CNC(=O)COc2ccccc2OC)N2CCCCC2)cc1 (stereo not drawn) | 0.37%
N#Cc1cccc(CSc2nnc(CCCO)n2-c2ccccc2)c1 | -2.93%
CCCc1ccc(C(O)c2ncc(-c3cccc(OC)c3)[nH]2)cc1 (stereo not drawn) | 23.9%
CCOc1ccc(C(=O)Nc2ccc(S(=O)(=O)NCC3CCCO3)cc2)cc1OCC (stereo not drawn) | 35% (active)
COc1c(Br)cc2c(C)c(C(=O)N3CCOCC3)oc2c1Br | -3.21%
COc1ccc(C(=O)/C=C/c2ccc(-c3ccccc3)cc2)cc1CSCC(=O)O | 29.8% (active)
CCN(CC)CCn1c(=S)[nH]c2ncccc2c1=O | 3.47%
O=C(COc1coc(CN2CCN(c3ccccc3)CC2)cc1=O)N1CCc2ccccc21 | -8.86%
CC(C)Oc1ccc(CN2CCC2(C)C(=O)NCc2ccc(C(F)(F)F)cc2)cc1 (stereo not drawn) | 35.6% (active)
CCn1c(SCC(=O)NC2=NCCS2)nnc1C(C)NC(=O)c1ccccc1F (stereo not drawn) | 0.18%
COC(=O)[C@@]12C[C@@H](CC(=O)NCc3cccc(C(F)(F)F)c3)C(=O)N(Cc3ccco3)C1=CCC(C)(C)C2 | 34.5% (active)

Compound | inhibition
CC(C)(C)NC(=O)CN(C(=O)c1csnn1)c1ccccc1-c1ccccc1 | -7.68%
Cc1cc(C(=O)COc2ccccc2[N+](=O)[O-])c(C)n1-c1cccc(S(=O)(=O)N2CCOCC2)c1 | 15.2%
O=C(NC1CCCCC1)N1CCc2[nH]c3ccccc3c2C1 | 58.5% (active)
O=C(CSc1nnc(COc2ccccc2)n1Cc1ccco1)c1ccc2ccccc2c1 | 7.39%
Cc1ccc(C2(C(F)(F)F)N=C3Sc4cc(C)cc(C)c4N3C(=O)N2)cc1 (stereo not drawn) | -15.2%
CCc1ccc(/C=N/NC(=O)c2ccc(OC3CCCC3)cc2)s1 | 12.3%
CCCn1c(=O)c2ccccc2n2c(SCC(=O)/C(C#N)=C(\C)N)nnc12 | -9.66%
Cn1cc(CN2CCC(C(O)CCc3ccccc3)CC2)c(-c2ccccc2F)n1 (stereo not drawn) | -4.04%
COC(=O)CN1C(=O)C2(C(C(=O)OC)=C(N)Oc3ccccc32)C2=C1CC(C)(C)CC2=O (stereo not drawn) | -11.2%
COc1ccc(C(=O)N2CCCC(C(=O)c3ccccc3OC)C2)cc1OC (stereo not drawn) | 4.28%
COc1cccc(NC(=O)C2C(c3ccccc3)C2(Cl)Cl)c1 (stereo not drawn) | -4.86%
O=C(Nc1cccc(S(=O)(=O)N2CCCCC2)c1)c1cncc(Br)c1 | 17.5%
O=[N+]([O-])c1ccc(NS(=O)(=O)c2ccccc2)c(Cl)c1 | 12.9%
Oc1c(CN2CCN(c3ccc(F)cc3)CC2)cc(Cl)c2cccnc12 | 31.6% (active)
[2H]C(CCOS(N)(=O)=O)c1ccccc1 (stereo not drawn) | -9.88%
C=CCC[C@H](CCCCC)OC(=O)/C=C/[C@H](O)[C@@H](O)C[C@@H](O)CC=C | 18.2%
CCCCC(=O)N(C)c1c(CC)nc2c(OCc3ccc(Cl)cc3Cl)cccn12 | 28.5%
O=C(NCc1ccc(F)cc1)c1cc(C2CCCCN2C(=O)C2CCCCC2)on1 (stereo not drawn) | 33.5% (active)
Cc1cccc(C)c1NC1=NC(=S)N(c2ccc(N(C)C)cc2)C1(C)C | 27.5%
COc1ccc(CN(Cc2ccco2)S(=O)(=O)c2ccc(S(=O)(=O)N3CCCC3)cc2)cc1 | -4.58%
CN1CCc2c(sc3c2c(NCc2ccco2)nc2nnnn23)C1 | -25.3%
O=C1Nc2cc(C(=O)N3CCN(c4ccc(F)cc4)CC3)ccc2NC1CSCc1cccc(F)c1 (stereo not drawn) | 32.1% (active)

Compound | inhibition
N[C@@H](Cc1ccccc1)C(=O)N1CCOCC1 | -2.24%
Cc1cc(C)c(S(=O)(=O)NN=C2c3ccccc3[C@H]3Cc4csc[n+]4[C@@H]23)c(C)c1 | 82.8% (active)
O=C(Nc1cccc2c1CCCC2)C1CCN(C(=O)NC2CCCCC2)CC1 | -8.92%
COc1ccc(CN2CCC(C)(Oc3cccc(F)c3)C2)c2ccccc12 (stereo not drawn) | 10%
CC(=O)c1c(N)n(C)c(=O)n(C)c1=O | 5.25%
Cc1cc(F)ccc1S(=O)(=O)Nc1ncnc2scc(-c3ccc(F)cc3)c12 | -9.09%
CCc1ccc(NC(=O)CN2C(=O)COc3ccc(S(=O)(=O)N4CCCC4)cc32)cc1 | -0.54%
COc1ccc(C2c3[nH]c4ccccc4c3C[C@H]3C(=O)N(CC(C)C)CC(=O)N23)c(OC)c1 (stereo partly drawn) | -0.95%
COc1ccc(S(=O)(=O)N(C)C[C@H]2OCc3cnnn3CCCC(=O)N([C@H](C)CO)C[C@H]2C)cc1 | -4.66%
COc1ccc(CCC(C)N2CCc3ccccc3C2)cc1 (stereo not drawn) | 2.02%
CSCCC(NS(=O)(=O)c1ccc2c(c1)oc(=O)n2C)C(=O)NC1CCCc2ccccc21 (stereo not drawn) | 7.61%
CSc1ccccc1NC(=O)c1cc(C2CC2)on1 | 11.1%
O=C(N[C@@H]1C/C=C\C[C@@H](CC(=O)N(CCO)Cc2ccccc2)C(=O)N[C@H](Cc2ccccc2)COC1=O)OCC1c2ccccc2-c2ccccc21 | 0.7%
CN(C)N1C(N)=C(C#N)C(c2ccc(Br)cc2)C2=C1CCCC2=O (stereo not drawn) | 35.1% (active)
O=C(Nc1ccc(S(=O)(=O)NCC2CCCO2)cc1)c1ccc(F)cc1 (stereo not drawn) | 14%
CN(C)C(=O)c1ccc2c(c1)C1C3CCC(C3)C1C(c1ccccc1)N2 (stereo not drawn) | 5.37%
CC(=O)N1Cc2cc(C(=O)NCc3cccc(F)c3)nc(-c3cccc(C4=CCCCC4)c3)c2[C@H]1CCO | 9.9%
COC(=O)C1=C(c2cc3ccccc3s2)C[C@@H]2CC[C@H]1N2C(=O)NCCO | -0.84%
Cc1cc(OCCN2CCCC2)cc(C(C)C)c1 | -8.52%
COc1ccccc1CCNS(=O)(=O)c1cc2c3c(c1)C(C)C(=O)N3CCC2 (stereo not drawn) | 14%
CCOC(=O)N1CCC(c2cc(=O)n(-c3ccccc3)[nH]2)CC1 | 71.1% (active)
O=c1ccn([C@@H]2O[C@H](CNS(=O)(=O)c3cc4ccccc4s3)[C@@H](O)[C@H]2O)c(=O)[nH]1 | -7.44%
